Results from PubChem BioAssay (NCI).
Compounds without any hit were thinned out: in the full panel of roughly 83,000, 20% have a hit.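 Negative percent growth values reflect cell death: -40 means 40% of the cells present at the start died, and -100 means all died.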 Values without a mark were called inactive. Activity calls are given as the source filed them. The calls were made as follows: active = growth percent below 10; inactive = the rest.

Columns and labels:
Assay in all cases: NCI-60 one-dose screen, 48 h (100 = growth as untreated, 0 = no growth, -100 = all killed)
Settings in all cases: 10 µM unless noted
T-47D breast = system: T-47D breast
BT-549 breast = system: BT-549 breast
MDA-MB-435 melanoma = system: MDA-MB-435 melanoma
SW-620 colon = system: SW-620 colon
MCF7 breast = system: MCF7 breast
HCT-116 colon = system: HCT-116 colon
HCC-2998 colon = system: HCC-2998 colon
KM12 colon = system: KM12 colon

SMILES | growth (T-47D breast) | growth (BT-549 breast) | growth (MDA-MB-435 melanoma) | growth (SW-620 colon) | growth (MCF7 breast) | growth (HCT-116 colon) | growth (HCC-2998 colon) | growth (KM12 colon)
Cc1noc(C)c1CSc1nc2ccccc2n1-c1ccccc1 | 93.8% | 87.5% | 100% | 94.5% | 94.9% | 92.9% | 112% | 101%
NC(N)=Nc1ccc(Oc2ccc(Nc3ccc(Cl)c(C(F)(F)F)c3)cc2)cc1 | 41.1% | 86.1% | 40.3% | 25.6% | 2.64% (active) | 11.3% | 1.24% (active) | 5.94% (active)
COC(=O)c1[nH]nc2c1C1(C(=O)N(C)c3ccccc31)C(C#N)=C(N)O2 (stereo not drawn) | 108% | 133% | 99.9% | 93% | 89.6% | 101% | 104% | 103%
O=C(CN1CCN(c2cc(=O)n(-c3ccccc3)c3ccccc23)CC1)Nc1nc(-c2ccccc2)cs1 | 16.6% | 67.1% | 73.4% | 68.6% | 27.6% | 53.4% | 81.8% | 63%
CN(C)CCN(C)c1ccc2ncc(C#Cc3cncc(C(=O)Nc4ccc(CN5CCN(C)CC5)c(C(F)(F)F)c4)c3)n2n1 | 101% | 111% | 48.4% | -44.9% (active) | -63.7% (active) | -85.9% (active) | 33.9% | -39.8% (active)
COc1cc2oc(-c3cccc(C(=O)N[C@@H](CC(C)C)C(=O)OC(C)(C)C)c3)cc(=O)c2c(OC)c1OC | 52.7% | 67.5% | 90% | 83.4% | 69.9% | 62.5% | 84% | 59.8%
C=C(C=O)[C@@H]1CC[C@]2(CO)CC[C@]3(C)[C@H](CC[C@@H]4[C@@]5(C)CCCNC(C)(C)[C@@H]5CC[C@]43C)[C@@H]12 | 13.3% | 74.3% | 76.3% | 1.41% (active) | 12.7% | -63.8% (active) | -65.7% (active) | 1.61% (active)
O=C1CCCC2=C1C(c1c[nH]c3ccc(Br)cc13)Cc1cc(Br)ccc1N2 (stereo not drawn) | 20.7% | 39.4% | -10.2% (active) | 22.7% | 23.4% | 19.3% | 68.2% | 21.7%
COc1ccc(Cn2cc3c(c2-c2cc(OC)c(OC)c(OC)c2)CCc2c(CN4CCCC4)noc2-3)cc1 | 42.9% | 76% | -39.2% (active) | 26.4% | 15.5% | 18% | 24.9% | 14.9%
C#Cc1nc(C(=O)NCCC(=O)Nc2ccc(NC(=O)c3ccc(/C=C/C(=O)c4nccn4C)cc3)cc2)cs1 | 49.3% | 54.3% | 27% | 15.7% | 8.54% (active) | -33.1% (active) | 93.5% | 9.96% (active)
Cc1ccc(S(=O)(=O)NCCNc2nc(Nc3ccc(N4CCN(C)CC4)cc3)nc3ccsc23)cc1 | 102% | 114% | 109% | 103% | 87.4% | 69.7% | 104% | 100%
Fc1ccc(-c2cc3nc(C(Cl)Cl)nc(-c4ccc(F)cc4)n3n2)cc1 | 34.3% | 47% | 14.6% | -29.3% (active) | 24.2% | 4.72% (active) | -45.8% (active) | -12.5% (active)
C=CCn1c(SCC(=O)Nc2ccc(C(=O)/C=C/c3ccc(Br)cc3)cc2)nnc1-c1c[nH]c2ccccc12 | 60.7% | 119% | 94.7% | 92.3% | 22.8% | -60.7% (active) | 109% | 89.3%
NS(=O)(=O)c1ccc(-n2cc(-c3cccc(NC(=O)c4ccc(N5CCOCC5)c(C(F)(F)F)c4)c3)nn2)cc1 | 4.61% (active) | 73.2% | 62.9% | 64.5% | 36.9% | 32.5% | 66% | 25.8%
COc1cc(-c2nn(C(C)(C)C)cc2-c2ccnc(NCCCNS(=O)(=O)c3ccccc3)n2)ccc1Cl | 82.3% | 81.1% | 84% | 90.3% | 70.1% | 59.9% | 95.6% | 86.5%
CC[C@@H](CO)Nc1ccc2ncc(C#Cc3cncc(C(=O)Nc4ccc(CN5CCN(C)CC5)c(C(F)(F)F)c4)c3)n2n1 | -75.8% (active) | -91.7% (active) | -88% (active) | -44.8% (active) | -69.6% (active) | -92.5% (active) | -43.2% (active) | -34.1% (active)

SMILES | growth (T-47D breast) | growth (BT-549 breast) | growth (MDA-MB-435 melanoma) | growth (SW-620 colon) | growth (MCF7 breast) | growth (HCT-116 colon) | growth (HCC-2998 colon) | growth (KM12 colon)
c1cn2c(ccc3nc(-c4cn[nH]c4)c4c(c32)CCCC4)n1 | 45.4% | 53.1% | 34.9% | 61.2% | 60.9% | 48.7% | 87.2% | 74.9%
Cc1ccc(-n2c(/C=C3\C(=O)Nc4ccccc43)ccc2CO)cc1 | 77.4% | 66.6% | -10.3% (active) | 43.3% | 34.5% | 52.8% | 95.7% | 18.8%
Cn1cc(CNc2nc3ccc(OC/C(=C/F)CN)cc3o2)ccc1=O | 105% | 99.8% | 104% | 107% | 91.7% | 103% | 99% | 105%
COc1cccc(C(=O)Nc2cccc(C#Cc3cccc4[nH]nc(N)c34)c2)c1 | 38% | 121% | 1.93% (active) | 34% | 30.7% | 33.1% | 45.9% | 12.6%
Nc1ncc(-c2ccc(NS(=O)(=O)c3ccc(Cl)c(Cl)c3)cc2)[nH]1 | 76.7% | 69.9% | 96.4% | 91.3% | 75% | 99.3% | 91.2% | 89.6%
CCNC(=O)N1CCc2cc(OC)c(OCCc3ccc(OC)cc3)cc2C1c1ccc([N+](=O)[O-])cc1C (stereo not drawn) | 53% | 20.1% | 14.5% | 23.8% | 18.4% | 8.8% (active) | 14.5% | 18.6%
NC(N)=Nc1ccc(Oc2cccc(NC(N)=Nc3ccc(I)cc3F)c2)cn1 | 26.1% | 89.5% | 68.3% | 76.3% | 7.64% (active) | 58.2% | 70.9% | 47.7%
O=C(NNc1nc2cc(F)ccc2n2c(CN3CC4CNCC4C3)ccc12)c1cnccn1 (stereo not drawn) | 37.8% | 35.3% | 26.1% | 23% | 12.2% | 16.4% | 32.1% | 16.8%
COc1ccc(-c2nc3cccc(O)c3c(=O)n2Cc2ccccc2)cc1COc1ccc(NC(C)=O)cc1 | 76.5% [3 µM] | 55.4% [3 µM] | 59.7% [3 µM] | 27.9% [3 µM] | 37.1% [3 µM] | 22.1% [3 µM] | 67.8% [3 µM] | 39.8% [3 µM]
O=C(Nc1cccc(Cl)c1)Nc1nc2ccc([N+](=O)[O-])cc2o1 | -10.9% (active) | 24% | 19.2% | 7.83% (active) | 12.1% | 5.21% (active) | 24.3% | 7.17% (active)
COc1ccc(Cn2cc3c(c2-c2cc(OC)c(OC)c(OC)c2)CCc2c(CN4CCOCC4)noc2-3)cc1 | 61.5% | 76.8% | -19.9% (active) | 30.4% | 16.8% | 13.4% | 21.3% | 16.9%
CC1(C)CC[C@]2(C(=O)N3CCOCC3)CC[C@]3(C)C(=CC[C@@H]4[C@@]5(C)C/C(=C/c6ccccn6)C(=O)C(C)(C)[C@@H]5CC[C@]43C)[C@@H]2C1 | 53.4% | 70% | 68.6% | 69.6% | 44% | 34.9% | 81.4% | 72.4%
CC(=O)O[C@@H]1C(=O)N(c2cnccn2)[C@H]1c1ccccc1[N+](=O)[O-] | 85.2% | -13.3% (active) | -38.7% (active) | 20.1% | 15.5% | -14.2% (active) | 31.5% | -2.26% (active)
COc1cc(OC)c(S(N)(=O)=O)cc1C(=O)/C=C/c1ccc(C)cc1 | 2.31% (active) | 21.2% | 8.41% (active) | 6.29% (active) | 12.2% | 11.4% | 8.59% (active) | -1.47% (active)
COc1cc(-c2nc(SC(C)C)n(C(C)C)c(=O)c2C#N)ccc1OCc1ccccc1 | 52.6% | 93.8% | 85% | 52.4% | 75.3% | 42.9% | 87.6% | 95.1%
